# Experimental data reported in PubChem BioAssay (NCATS).
# Results filed as inconclusive are left out. Entries that show only a call come without a potency. Calls of active or inactive are those of the source. The call rests on the fitted dose curve; in most records, active means well fitted activation curve with a large enough effect; inconclusive means small, poorly fitted or top-dose-only effect; inactive means no such curve, though single readings can be large or run the other way.
# Experiment: qHTS for Activators of Parkin Expression: LOPAC Validation Assay (FLuc Reporter) (AID 720573)
# Details: Cell line, PRKN promoter firefly luciferase reporter; series mostly up to 46.1 µM
# Text: Parkin is an E3 ubiquitin ligase localized in the cytosol of cells expressed in many tissues, including brain, skeletal muscle, heart and liver tissues. One hour after stress induction by mitochondrial uncouplers (which mimic mitochondria damage by decreasing the mitochondrial inner membrane electrochemical gradient that is used to produce ATP), Parkin translocates from the cytosol to mitochondria in many cultured cell types, including neurons and HeLa cells. Administration of other mitochondrial poisons, such as Paraquat and azide in cells lacking mitochondrial DNA (mtDNA), induces Parkin translocation to mitochondria. […] It was proposed that Parkin (together with Pink1) mediates a mitochondrial quality control pathway to maintain organelle population fidelity by removing damaged mitochondria. Understanding the normal physiologic role of Parkin (and Pink1) may uncover novel treatment strategies for sporadic Parkinson's disease patients with mutation in these genes.
# A cell based qHTS in 1536 well format was developed assess modulation of Parkin expression using a neuronal cell line that stably expresses a stably expresses a luminescent coincidence reporter (FLuc and NLuc reporters) behind the Parkin promoter. The LOPAC library is used to validate the assay for quantitative high-throughput screening. The data herein reports the signal from the FLuc reporter. An increase in this signal = activation of Parkin expression. For this assay , a positive control normalized signal increase corresponding to a high quality qHTS curve class in both luminescent channels is the desired outcome for this assay.
# NIH Chemical Genomics Center [NCGC]
# NIH Molecular Libraries Probe Centers Network [MLPCN]
# Assay Submitter (PI): Richard Youle, National Institute of Neurological Disorders and Strokes (NINDS), NIH
# [1] Narendra, D., et al., Parkin is recruited selectively to impaired mitochondria and promotes their autophagy. J Cell Biol, 2008. 183(5): p. 795-803.
# [2] Suen, D.F., et al., Parkin overexpression selects against a deleterious mtDNA mutation in heteroplasmic cybrid cells. Proc Natl Acad Sci U S A, 2010. […] 11835-40.
# [3] Cheng K, Inglese J. A coincedence reporter-gene system for high-throughput screening. Nat Methods. 2012: 9(10);937
# Five microliters (1,500 cells/well) of the Parkin coincidence reporter cells were seeded to 1536 well assay plates (Greiner Catalog # 789173-F) and incubated at 37 C, 5% CO2 for 24 hours. Compounds (23 nL) were pinned using the Kalypsys robotic system equipped with 1536 pin head adaptor in 7-point dose response. The assay plates were incubated for additional 24 hr at 37 C, 5% CO2 followed by a volume reduction in each well to 2 uL using an automated plate washer/aspirator. Following the volume reduction,2 uL of FLuc detection reagent and plates were incubated for 10 minutes at room temperature. The FLuc luminescence signal was obtained using the PerkinElmer ViewLux plate imager and then 2 uL of NanoLuc detection reagent was added to the plates. After another 10 minute incubation, NanoLuc signal was obtained using the PerkinElmer ViewLux plate imager as before. Data from each channel was normalized to DMSO (neutral control) and the positive control compounds (100%).
row,SMILES,Potency
1,Oc1ccc(Cn2cc[nH]c2=S)cc1,inactive
2,COC(=O)C(C)(N)Cc1ccc(O)cc1 (stereo not given),inactive
3,C=C(C)C1CC=C(C(=O)O)CC1 (stereo not given),inactive
4,NC1C=CC=C(C(=O)O)C1 (stereo not given),inactive
5,CO/N=C(\C(=O)N[C@@H]1C(=O)N2C(C(=O)O)=C(CSc3nc(=O)c(O)nn3C)CSC12)c1csc(N)n1 (stereo not given in full),inactive
6,CN1CCC2(CCN3CCc4c(oc5ccccc45)C3C2)N(C)C1=O (stereo not given),inactive
7,CCCCC[C@H](CC(=O)NO)C(=O)N[C@H](C(=O)N1CCC[C@H]1CO)C(C)C,inactive
8,COc1cc(CNC(=O)CCCCCCC(C)C)ccc1O,inactive
9,COc1ccc2c(c1)c(CC(=O)O)c(C)n2Cc1ccc(Cl)cc1,inactive
10,N=C(N)SCCN,inactive
11,COc1cc(C(O)C(=O)O)ccc1O (stereo not given),inactive
12,CCC(=O)N1CCN(C(=O)c2ccccc2)CC1,inactive
13,CCCCS(=N)(=O)CC[C@H](N)C(=O)O (stereo not given in full),inactive
14,OC1(c2ccc(Cl)cc2)CCN(Cc2c[nH]c3ccccc23)CC1,inactive
15,CN[C@H](CC(=O)O)C(=O)O,inactive
16,NC(N)=[N+]1CCc2ccccc2C1,inactive
17,NC(Cc1cccc(-c2ccccc2CP(=O)(O)O)c1)C(=O)O (stereo not given),inactive
18,COc1cc(C(O)CO)ccc1O (stereo not given),inactive
19,CC(C)Cn1c(=O)n(C)c(=O)c2[nH]cnc21,inactive
20,O=c1onc2n1-c1cc(Br)ccc1OC2,inactive

row,SMILES,Potency
1,CC(=O)N[C@@H](Cc1c[nH]c2ccccc12)C(=O)OCc1cc(C(F)(F)F)cc(C(F)(F)F)c1,inactive
2,Cc1nc2n(c(=O)c1CCN1CCC(c3noc4cc(F)ccc34)CC1)CCCC2O (stereo not given),inactive
3,O=C(O)C1=CCCNC1,inactive
4,O=C(O)c1cc2cc(F)ccc2[nH]1,inactive
5,Nn1nnc2ccccc21,inactive
6,C[C@@]1(C2CCCC2)Cc2cc(OCC(=O)O)c(Cl)c(Cl)c2C1=O,inactive
7,CN(C)C(=O)/N=N/C(=O)N(C)C,inactive
8,COc1ccc2c(c1)c(CC(=O)O)c(C)n2C(=O)c1ccccc1,inactive
9,CCCCOC(=O)NS(=O)(=O)c1sc(CC(C)C)cc1-c1ccc(Cn2c(CC)nc3c(C)cc(C)nc32)cc1,inactive
10,O=C1C2C=CC=CC2=NC(=S)N1CCN1CCC(=C(c2ccc(F)cc2)c2ccc(F)cc2)CC1 (stereo not given),inactive
11,O=[N+]([O-])c1cccc2cn[nH]c12,inactive
12,CCCn1c(=O)c2c(ncn2C)n(CCC)c1=O,inactive
13,CCN1C(=O)C=CC1=O,inactive
14,Nc1ncnc2c1ncn2C1CCCO1 (stereo not given),inactive
15,NCCS(=O)O,inactive
16,CCCc1c(-c2ccc(O)cc2)nn(-c2ccc(O)cc2)c1-c1ccc(O)cc1,inactive
17,CN1CCc2cc(Cl)c(O)cc2[C@@H](c2ccccc2)C1,inactive
18,O=C(O)c1cccnc1C(=O)O,inactive
19,O=C(OCCN1CCOCC1)C1(c2ccccc2)CCCCC1,inactive
20,Nc1ncnc2c1ncn2C1CCCC1,inactive
